Assay results as given in PubChem BioAssay (NCI).
Several values for one entry are separate records, joined by “and”; a condition that tells them apart may be missing. Equal values may be shown once. Compounds without any hit were thinned out: in the full panel of roughly 79,000, 15% have a hit. A structure can be active in one record and inactive in another. Activity calls are given as the source filed them. Rule as the data show it: active = growth inhibition above about 70%; inactive = the rest.

How the values were obtained:
[1] = NCI Yeast Anticancer Drug Screen. Data for the rad50 strain (AID 155);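 also: 0% = growth of vehicle-only cultures of the same strain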; settings: S. cerevisiae rad50 strain growth inhibition; at 50.0 µM; stronger effect = higher value
Method in brief: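 Inhibition values express reduced yeast growth in compound-treated cultures relative to vehicle-treated controls.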

[2] = NCI Yeast Anticancer Drug Screen. Data for the mec2-1 strain (AID 157); settings: S. cerevisiae mec2-1 strain, at 50.0 µM, stronger effect = higher value
Method in brief: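 Yeast mec2-1 mutant treated with compound. Readout: growth inhibition vs vehicle controls.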

[3] = NCI Yeast Anticancer Drug Screen. Data for the sgs1 mgt1 strain (AID 161);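 also: 0% = growth of cultures given vehicle only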; settings: S. cerevisiae sgs1 mgt1 strain, at 50.0 µM, stronger effect = higher value
Method in brief: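 Genetically altered yeast, compound exposure, growth inhibition relative to vehicle.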

[4] = NCI Yeast Anticancer Drug Screen. Data for the cln2 rad14 strain (AID 165);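 also: 0% = growth equal to vehicle treated cultures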; settings: S. cerevisiae cln2 rad14 strain, at 50.0 µM, stronger effect = higher value
Method in brief: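 cln2 rad14 yeast strain; compound exposure; growth inhibition read vs vehicle controls.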

[5] = NCI Yeast Anticancer Drug Screen. Data for the bub3 strain (AID 167); settings: S. cerevisiae bub3 mutant strain, at 50.0 µM, stronger effect = higher value
Method in brief: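 Steps: expose the mutant yeast strain to compound; grow alongside vehicle-treated cultures; measure growth; express inhibition against the vehicle cultures.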

[6] = NCI Yeast Anticancer Drug Screen. Data for the mlh1 rad18 strain (AID 175); settings: S. cerevisiae mlh1 rad18 strain growth inhibition; at 50.0 µM; stronger effect = higher value
Method in brief: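 Yeast w/ defined DNA-repair lesions; compound exposure; growth vs vehicle controls → % inhibition.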

| SMILES | growth inhibition [1] | growth inhibition [2] | growth inhibition [3] | growth inhibition [4] | growth inhibition [5] | growth inhibition [6] |
| --- | --- | --- | --- | --- | --- | --- |
| NCC(O)c1ccc(O)c(O)c1 (stereo unspecified) | 38.8% (inactive) and 19.4% (inactive) | 39.9% (inactive) and -5.9% (inactive) | 30.9% (inactive) and -7.2% (inactive) | 19% (inactive) and -32.3% (inactive) | 28.5% (inactive) and 13.4% (inactive) | 44.6% (inactive) and 14.8% (inactive) |
| COC(=O)c1cccc2c[n+]3c(cc12)-c1[nH]c2cc(OC)ccc2c1CC3 | 4.55% (inactive) and 53% (inactive) | -16.9% (inactive) and 8.8% (inactive) | -0.05% (inactive) and 21.1% (inactive) | -8.05% (inactive) and -7.6% (inactive) | 4.6% (inactive) and 13.1% (inactive) | 14.6% (inactive) and 13.7% (inactive) |
| CC1CCC2(OC1)OC1CC3C4CCC5CC(O)CCC5(C)C4CCC3(C)C1C2C (stereo unspecified) | 22.4% (inactive) and -15.3% (inactive) | -29.8% (inactive) and -19.3% (inactive) | 2.45% (inactive) and -24.1% (inactive) | 7.15% (inactive) and 0.8% (inactive) | 9.4% (inactive) and -9.1% (inactive) | 26.8% (inactive) and -12.7% (inactive) |
| CCc1cc(-c2ccc(OC)cc2)c(C#N)c(=S)n1C1OC(COC(C)=O)C(OC(C)=O)C(OC(C)=O)C1OC(C)=O (stereo unspecified) | 40% (inactive) and 5.75% (inactive) | 1.35% (inactive) and -4.9% (inactive) | -10.4% (inactive) and -18.7% (inactive) | -20.9% (inactive) and -29.4% (inactive) | -0.9% (inactive) and 1.85% (inactive) | 11.2% (inactive) and 7.05% (inactive) |
| COC1OC(COC(=O)c2ccc([N+](=O)[O-])cc2)C2OC12 (stereo unspecified) | 7.6% (inactive) and -6.95% (inactive) | -7.95% (inactive) and -1% (inactive) | 8.7% (inactive) and 1.4% (inactive) | 17.2% (inactive) and 28.4% (inactive) | 27.2% (inactive) and -2.85% (inactive) | 7.95% (inactive) and 8.15% (inactive) |
| [B]C(=O)NC(CC(C)C)C(=O)NC1c2ccsc2C(=O)C1O (stereo unspecified) (tested in a mixture with another compound) | 3.05% (inactive) and 4.2% (inactive) | 18.6% (inactive) and 22.4% (inactive) | 12.1% (inactive) and 2.9% (inactive) | 2.9% (inactive) and 16.6% (inactive) | 32.3% (inactive) and 33.1% (inactive) | -16.1% (inactive) and -21.4% (inactive) |
| CC(CCC(=O)O)C(=O)O (stereo unspecified) | -16% (inactive) and 17.4% (inactive) | -7.65% (inactive) and -15.8% (inactive) | -8.6% (inactive) and -4.6% (inactive) | -5.7% (inactive) and 0.25% (inactive) | 4.95% (inactive) and 11.3% (inactive) | -8.5% (inactive) and 9.8% (inactive) |
| O=C(O)c1cccc(S(=O)(=O)O)c1 | -22.6% (inactive) and -9.2% (inactive) | -40.5% (inactive) and -8.4% (inactive) | -1.2% (inactive) and -9.2% (inactive) | -14.1% (inactive) and 13% (inactive) | -2.05% (inactive) and 0% (inactive) | 0.4% (inactive) and 2.45% (inactive) |
| NC(CCCc1ccccc1)C(=O)O (stereo unspecified) | 7.05% (inactive) and 3.35% (inactive) | -7.4% (inactive) and 0.65% (inactive) | -5.15% (inactive) and 1.45% (inactive) | -77% (inactive) and -22.5% (inactive) | 20.6% (inactive) and -1.2% (inactive) | -26.9% (inactive) and -10% (inactive) |
| CC1=C/C(=C(\c2cc(C)c(O)c(C(=O)O)c2)c2c(Cl)ccc(S(=O)(=O)O)c2Cl)C=C(C(=O)O)C1=O | 25.6% (inactive) and -15.2% (inactive) | 0.1% (inactive) and -0.75% (inactive) | 22.8% (inactive) and -4.2% (inactive) | 21.1% (inactive) and -2.6% (inactive) | -3.05% (inactive) and -7.4% (inactive) | 41.5% (inactive) and -2.55% (inactive) |
| CC1CCOS(=O)O1 (stereo unspecified) | 6.55% (inactive) and -13.5% (inactive) | -15% (inactive) and 6.9% (inactive) | 19.1% (inactive) and -9.65% (inactive) | 12.1% (inactive) and 11.6% (inactive) | -4.45% (inactive) and 7.7% (inactive) | 18.2% (inactive) and -7% (inactive) |
| COc1ccc(-c2cc(-c3ccco3)c(C#N)c(=O)n2C2OC(COC(C)=O)C(OC(C)=O)C(OC(C)=O)C2OC(C)=O)cc1 (stereo unspecified) | 8.3% (inactive) and -23% (inactive) | 12.3% (inactive) and 1.9% (inactive) | 23.9% (inactive) and 4% (inactive) | 42.2% (inactive) and 8.8% (inactive) | 16.8% (inactive) and -2.2% (inactive) | 11.1% (inactive) and -19.1% (inactive) |
| CC(Cc1ccccc1)NC1=NCCO1 (stereo unspecified) | -10.2% (inactive) and -16.2% (inactive) | -4.95% (inactive) and -18.4% (inactive) | 0.55% (inactive) and 1.5% (inactive) | 17.1% (inactive) and -13.2% (inactive) | -25.9% (inactive) and -27.4% (inactive) | 0.1% (inactive) and 72.5% (active) |
| CSCCC(NC(=O)COc1ccc(Cl)cc1Cl)C(=O)O (stereo unspecified) | -21.3% (inactive) and 16.8% (inactive) | -35.6% (inactive) and 60% (inactive) | -44.5% (inactive) and 34.2% (inactive) | 6.2% (inactive) and 7.2% (inactive) | -23.4% (inactive) and 30.6% (inactive) | -33.3% (inactive) and 52.7% (inactive) |
| CCOC(=O)C(=O)Cc1cnc2ccccc2n1 | 1.95% (inactive) and 3.05% (inactive) | 7.55% (inactive) and -4.8% (inactive) | -18.8% (inactive) and -8.3% (inactive) | 3.6% (inactive) and 10.7% (inactive) | -1.2% (inactive) and 7.2% (inactive) | 16.2% (inactive) and -5.05% (inactive) |
| CCN(CC)CCCNC | 6.2% (inactive) and 26.6% (inactive) | -4.75% (inactive) and 7.75% (inactive) | 3.2% (inactive) and 3.7% (inactive) | 2.25% (inactive) and -25.1% (inactive) | -9.6% (inactive) and -4.5% (inactive) | 7.3% (inactive) and 25.2% (inactive) |
| CC(C)(C)OC(=O)C1CCON1C1OC(C(O)CO)C2OC(C)(C)OC21 (stereo unspecified) | -3.45% (inactive) and 48.1% (inactive) | 7.85% (inactive) and 43% (inactive) | 2.4% (inactive) and 57.9% (inactive) | -8.25% (inactive) and 19% (inactive) | 13.2% (inactive) and 38.5% (inactive) | 10.8% (inactive) and 59.4% (inactive) |
| COc1cc(N)ccc1NC(C)=O | -5.25% (inactive) and 0.6% (inactive) | -13.6% (inactive) and -12.7% (inactive) | 4.45% (inactive) and -35.6% (inactive) | 18.4% (inactive) and -41% (inactive) | -0.9% (inactive) and -2.55% (inactive) | 18.8% (inactive) and -21.4% (inactive) |
| CC12CCC(C(=O)OC1=O)C2(C)C (stereo unspecified) | 3.8% (inactive) and -0.45% (inactive) | -8.2% (inactive) and 4.05% (inactive) | -46.8% (inactive) and -13.5% (inactive) | 28.1% (inactive) and -51% (inactive) | -29.8% (inactive) and 0.35% (inactive) | -55% (inactive) and -0.75% (inactive) |
| O=C(O)/C=C(\F)C(=O)O | -9.8% (inactive) and 14.7% (inactive) | -14.2% (inactive) and 7.95% (inactive) | -3.05% (inactive) and 10.9% (inactive) | -1.6% (inactive) and -9.15% (inactive) | 3.65% (inactive) and -20.8% (inactive) | 0.7% (inactive) and 11.6% (inactive) |
| CN(C)C=C(S(C)(=O)=O)S(C)(=O)=O | 10.2% (inactive) and -24.7% (inactive) | -2.05% (inactive) and -9.9% (inactive) | 20.1% (inactive) and -9.85% (inactive) | -17.5% (inactive) and 4.25% (inactive) | 5.8% (inactive) and 14.9% (inactive) | 9.1% (inactive) and -14.8% (inactive) |
